JMJD2A Tudor – qHTS Assay for Inhibitors of JMJD2A-Tudor Domain; Lysine-specific demethylase 4A (Homo sapiens), O75164; AlphaScreen JMJD2A-Tudor / H3K4me3 peptide binding; Potency, µM (series often up to 114 µM), for inactives: at the highest dose activity change, negative = inhibition, most hits filed as inhibitors; hit rate 4.4% among 390,000; AID 504339, 2011; note: % is set by controls: 0 for no effect and ±100 for the full control effect; nearly all actives have a fitted effect of over 50% in size
GLS inh – qHTS for Inhibitors of Glutaminase (GLS). Potency, µM (highest dose often 45.5 µM), for inactives: at the top dose activity change, negative = inhibition, actives largely listed as inhibitors. hit rate 0.21% among 410,000. AID 624170, 2012. GLS enzymatic activity, qHTS titration; note: % is set by controls: 0 for no effect and ±100 for the full control effect
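Glutamate formation by hKGA was monitored fluorometrically using coupled glutamate oxidase, HRP and Amplex Red. Substrate was added as 1 mM L-glutamine solution; incubation was 30 min at RT after an initial read.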
BAZ2B inh – qHTS Assay for Inhibitors of BAZ2B; Potency, µM (series often up to 114 µM), for inactives: top-dose activity change, negative = inhibition, actives largely listed as inhibitors; AlphaScreen BAZ2B-H3K14Ac peptide displacement; hit rate 4.4% among 360,000; Bromodomain adjacent to zinc finger domain protein 2B (Homo sapiens), Q9UIF8; note: % is set by controls: 0 for no effect and ±100 for the full control effect; nearly all actives have a fitted effect of over 60% in size
Target sequence (Q9UIF8 whole entry, looked up, the tested form may be a part): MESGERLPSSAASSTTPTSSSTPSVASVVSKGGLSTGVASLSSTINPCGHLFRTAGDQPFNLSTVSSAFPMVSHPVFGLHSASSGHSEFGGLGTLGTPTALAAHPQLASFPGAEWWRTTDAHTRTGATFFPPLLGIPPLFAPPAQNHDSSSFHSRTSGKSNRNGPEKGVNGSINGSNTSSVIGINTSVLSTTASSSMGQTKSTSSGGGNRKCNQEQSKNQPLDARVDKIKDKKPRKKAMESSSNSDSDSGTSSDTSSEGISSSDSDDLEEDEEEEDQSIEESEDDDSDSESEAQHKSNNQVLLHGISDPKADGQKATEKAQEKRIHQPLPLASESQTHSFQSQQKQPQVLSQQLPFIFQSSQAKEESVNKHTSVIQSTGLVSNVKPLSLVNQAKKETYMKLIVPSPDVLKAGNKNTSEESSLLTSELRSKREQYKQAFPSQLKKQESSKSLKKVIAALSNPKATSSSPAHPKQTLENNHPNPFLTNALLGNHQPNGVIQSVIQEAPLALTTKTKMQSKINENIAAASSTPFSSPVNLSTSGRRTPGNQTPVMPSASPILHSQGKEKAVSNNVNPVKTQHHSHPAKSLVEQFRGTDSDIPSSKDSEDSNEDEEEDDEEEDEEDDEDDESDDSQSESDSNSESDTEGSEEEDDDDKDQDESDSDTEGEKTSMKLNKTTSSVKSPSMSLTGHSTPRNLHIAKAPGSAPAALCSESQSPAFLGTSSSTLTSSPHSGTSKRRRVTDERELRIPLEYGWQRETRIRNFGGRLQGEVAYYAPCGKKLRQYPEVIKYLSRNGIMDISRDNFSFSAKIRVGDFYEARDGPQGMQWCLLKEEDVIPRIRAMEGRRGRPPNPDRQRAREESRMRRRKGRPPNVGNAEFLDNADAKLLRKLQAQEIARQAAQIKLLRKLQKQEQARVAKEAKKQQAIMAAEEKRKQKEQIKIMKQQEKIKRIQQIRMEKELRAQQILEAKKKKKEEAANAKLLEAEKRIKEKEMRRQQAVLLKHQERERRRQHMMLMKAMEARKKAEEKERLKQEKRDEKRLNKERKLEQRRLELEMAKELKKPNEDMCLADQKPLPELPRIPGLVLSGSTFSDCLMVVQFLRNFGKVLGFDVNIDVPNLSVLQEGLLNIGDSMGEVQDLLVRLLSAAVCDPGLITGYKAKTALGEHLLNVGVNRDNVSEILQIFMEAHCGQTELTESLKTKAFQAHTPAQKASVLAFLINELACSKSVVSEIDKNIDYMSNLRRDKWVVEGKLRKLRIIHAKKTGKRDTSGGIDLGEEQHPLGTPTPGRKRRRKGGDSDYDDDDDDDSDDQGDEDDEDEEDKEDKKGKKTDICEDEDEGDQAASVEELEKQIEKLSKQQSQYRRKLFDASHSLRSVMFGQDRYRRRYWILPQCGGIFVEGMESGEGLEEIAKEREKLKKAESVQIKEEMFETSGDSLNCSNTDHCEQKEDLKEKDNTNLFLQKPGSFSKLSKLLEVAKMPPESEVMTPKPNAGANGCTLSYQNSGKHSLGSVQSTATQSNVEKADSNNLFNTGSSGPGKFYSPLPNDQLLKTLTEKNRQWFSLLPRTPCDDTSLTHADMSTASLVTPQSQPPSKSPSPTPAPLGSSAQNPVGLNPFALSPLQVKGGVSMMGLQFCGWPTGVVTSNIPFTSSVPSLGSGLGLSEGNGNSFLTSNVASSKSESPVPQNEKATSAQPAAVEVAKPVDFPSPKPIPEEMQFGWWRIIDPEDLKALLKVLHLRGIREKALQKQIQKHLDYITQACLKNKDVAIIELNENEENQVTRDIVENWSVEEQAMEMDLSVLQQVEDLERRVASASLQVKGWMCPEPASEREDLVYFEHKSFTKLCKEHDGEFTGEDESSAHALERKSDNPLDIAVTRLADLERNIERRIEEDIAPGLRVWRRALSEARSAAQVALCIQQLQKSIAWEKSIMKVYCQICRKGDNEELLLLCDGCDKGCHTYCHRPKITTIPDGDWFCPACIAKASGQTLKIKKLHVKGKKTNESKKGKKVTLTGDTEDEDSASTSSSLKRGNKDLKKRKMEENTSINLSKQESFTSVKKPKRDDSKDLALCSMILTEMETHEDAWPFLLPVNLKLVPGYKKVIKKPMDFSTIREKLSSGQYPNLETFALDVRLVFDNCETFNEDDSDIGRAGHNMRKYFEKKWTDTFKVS
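Protein-peptide AlphaScreen: BAZ2B 50 nM, b-H3K14Ac 50 nM, 1x PBS pH 7.4 + 0.01% Tween-20. Preincubation 30 min RT; cpd 30 min RT (top 110 uM); beads 20 min RT, light-protected.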
G9a block – qHTS Assay for Inhibitors of Histone Lysine Methyltransferase G9a; G9a H3K9 monomethylation, AlphaScreen, 2 h; Potency, µM (doses to about 102 µM), without a hit: at the highest dose activity, negative = inhibition, most hits filed as inhibitors; hit rate 8.8% among 350,000; AID 504332, 2011; note: % is set by controls: 0 for no effect and ±100 for the full control effect; nearly all actives have a fitted effect of over 75% in size
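Readings reflect AlphaScreen signal from monomethyl-H3K9 antibody detection. HMT at 20 nM; substrate b-H3K9 500 nM; cofactor SAM 20 uM; 2 h RT reaction; compounds tested as titrations in qHTS with 15 min preincubation.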
HP1b binding inh – HTS for Inhibitors of HP1-beta Chromodomain Interactions with Methylated Histone Tails; Potency, µM (doses to about 114 µM), for the others: at the top dose activity change, negative = inhibition, hits mostly inhibitors; AID 540317, 2011; Chromobox protein homolog 1 (Homo sapiens), P83916; hit rate 0.56% among 390,000; AlphaScreen HP1-beta / biotin-H3K9me3 peptide binding; note: nearly all actives have a fitted effect of over 70% in size
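AlphaScreen: HP1-beta (50 nM) preformed 30 min with biotin-H3(1-18)K9me3 peptide (50 nM) in PBS pH 7.4, 0.01% Tween-20. Compound added for 30 min at RT, then streptavidin donor/nickel chelate acceptor beads (10 ug/mL) for 30 min.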
Starred values were filed as active, the others as inactive; ? = inconclusive; · = no result given; ! = a repeat was not active; [ ] = dose if it differs, or a comment. Most compounds without a hit are left out; they make up all but 10% or so of the library. Calls come from the whole dose curve; as a rule, active = well fitted curve in the direction sought with a large enough effect; inconclusive = small, poorly fitted or top-dose-only effect, or another doubt; inactive = no such curve, though single readings can be large; an effect the other way counts as inactive or inconclusive. Potency is the fitted concentration of half-maximal effect.

SMILES | JMJD2A Tudor | GLS inh | BAZ2B inh | G9a block | HP1b binding inh
Cc1scc(C(=O)N/N=C/c2ccc(Cl)s2)c1C | -3% | -1% | -3% | 26% | 37%
CCOC(=O)C1CCCN(C(=O)c2cc(F)ccc2C)CC1 (centres undefined) | · | 6% | · | · | ·
CC(C)CCNC(=O)CSCc1cnn(-c2ccccc2)c1-n1cccc1 | 3% | 9% | -4% | ? | 29%
CC(=O)Nc1ccc(N/C(C)=C/C(=O)c2cccnc2)cc1 | -3% | 9% | -8% | -3%[59 µM] | 29%
CC(=O)N1N=C2/C(=C/c3ccccc3)CCCC2C1c1ccccc1 (centres undefined) | ? | -23% | -22% | · | -8%
CCCCNC(=O)C1(C)CCCCCN1Cc1cccc2c(OC)cc(C(=O)OCC)cc12 (centres undefined) | · | 3% | · | · | ·
CC(Oc1ccc(F)cc1)C(=O)Nc1cc(S(=O)(=O)N2CCCCC2)ccc1N1CCN(C)CC1 (centres undefined) | -26% | -4% | · | · | 13%
CCn1c(C)c(C)c2cc(C(=O)N3CCN(c4ccccc4)CC3)ccc21 | 45µM* | 5% | 28µM* | ? | ?
COc1ccc(-c2nc(NC(=O)c3[nH]c(C)c(C(C)=O)c3C)sc2C)cc1 | ? | -8% | ? | 50µM* | -14%
COc1ccccc1C1NC(=O)c2n[nH]c(-c3cccs3)c21 (centres undefined) | -28% | 3% | · | 5%[59 µM] | 8%
COc1ccc(NC(=O)CSc2nnc(C)n2C2CCCCC2)cc1 | -11% | -1% | -9% | ? | 3%
CCOP(=O)(OCC)C(Cc1ccc(OC)c(OC)c1)N=C(c1ccccc1)c1ccccc1 (centres undefined) | · | -9% | · | · | ·
Cc1ccc2nc(-c3ccc(NC(=S)NC4CC(C)(C)NC(C)(C)C4)cc3)sc2c1 | -34% | -9% | -33% | 50µM* | -5%
O=C(N/N=C/c1cc([N+](=O)[O-])ccc1O)NC12CC3CC(CC(C3)C1)C2 | -30% | 10µM* | ? | 2%[59 µM] | 21%
CCC(=O)NC1Cc2ccccc2C(c2ccccc2)C1 (centres undefined) | · | · | · | 15%[59 µM] | ·
CCOC(=O)[C@]12CCCC=C1N(Cc1ccc3c(c1)OCO3)C(=O)[C@H](CC(=O)N1CCCCC1)C2 | · | -19% | · | · | ·
O=C(NN1C(=O)/C(=C/c2cccs2)SC1=S)c1cccnc1 | -23% | 1% | -31% | 50µM* | 20%
COc1n[nH]c(C(=O)NCc2ccccc2)c1[N+](=O)[O-] | -12% | -4% | -21% | 56µM* | 60%
Cc1cc(/C=N/Nc2ccc([N+](=O)[O-])cn2)c(C)n1-c1ccc(C(=O)O)cc1 | ? | -24% | 50µM* | 50µM* | -36%
Fc1ccc(C(OCCCc2cnc[nH]2)c2ccc(F)cc2)cc1 | · | · | · | 45µM*! | ·
O=C(NC(=S)Nc1cccc(S(=O)(=O)NC2=NCCC2)c1)c1cc(-c2ccco2)nc2ccccc12 | -36% | -10% | ? | 40µM* | ?
CCCNC(=O)C1(C)CCN(Cc2ccc3ccccc3c2Br)C1 (centres undefined) | · | 15% | · | · | ·
CCOC(=O)C1=C(C)N=c2s/c(=C/c3ccc(OCC(=O)O)cc3)c(=O)n2C1c1ccc(SC)cc1 (centres undefined) | · | · | 35µM* | · | ·
CC(=O)c1ccc(-c2nc3ccccc3n2C)o1 | -6% | 2% | 7% | -5%[12.7 µM] | 19%
O=C(C1=C(O)C(=O)N(Cc2ccccc2)C1c1ccncc1)c1ccco1 (centres undefined) | ? | 8% | 3% | 40µM* | 16%
O=C(c1cnccn1)N1CCC2(CC1)CN(Cc1cc(C(F)(F)F)cc(C(F)(F)F)c1)C2 | · | · | · | 7%[12.7 µM] | ·
